Results filed as inconclusive are left out. Activity calls are given as the source filed them. How the source made its calls, unless noted: active means hit-call score of the fitted dose curve at least 0.9, where 1 is the maximum; inconclusive means response in the unintended direction; inactive means score below 0.9.

In one assay the target is Estrogen receptor (Homo sapiens) (UniProt P03372). Kind of assay: CCTE_Deisenroth_AIME_384WELL_LUC_Active: CCTE's 384-well Estrogen Receptor Transactivation Assay with AIME metabolic competence (ERTA luciferase; metabolism positive), Deisenroth Lab (AID 2284030). The essentials: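 Test chemicals (10-point series, 0.002 - 200 uM) were preincubated 2 hours with alginate-immobilized phenobarbital/beta-naphthoflavone-induced male Sprague Dawley rat liver S9; conditioned medium then went onto VM7Luc4E2 breast cells for 24 hour. Luciferase gain-of-signal fitted relative to 17beta-estradiol.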
Chain of Estrogen receptor (Homo sapiens) (P03372 whole entry, looked up): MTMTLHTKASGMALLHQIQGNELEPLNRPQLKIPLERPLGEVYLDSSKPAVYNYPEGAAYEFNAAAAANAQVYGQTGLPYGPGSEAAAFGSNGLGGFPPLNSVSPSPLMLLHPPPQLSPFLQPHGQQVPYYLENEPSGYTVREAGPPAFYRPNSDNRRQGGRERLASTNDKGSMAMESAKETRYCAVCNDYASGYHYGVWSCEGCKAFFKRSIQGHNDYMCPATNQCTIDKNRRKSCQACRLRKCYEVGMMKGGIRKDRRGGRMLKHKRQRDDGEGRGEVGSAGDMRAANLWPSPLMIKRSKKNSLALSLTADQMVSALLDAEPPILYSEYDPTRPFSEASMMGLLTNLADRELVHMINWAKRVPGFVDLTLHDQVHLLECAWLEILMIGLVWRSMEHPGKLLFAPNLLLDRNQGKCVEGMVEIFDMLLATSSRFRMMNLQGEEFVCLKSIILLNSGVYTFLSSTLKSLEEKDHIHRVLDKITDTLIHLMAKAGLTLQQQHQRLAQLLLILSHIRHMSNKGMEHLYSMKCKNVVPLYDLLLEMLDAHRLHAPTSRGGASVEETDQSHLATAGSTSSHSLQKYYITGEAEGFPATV
As to `NC1CCCCC1`, the compound was classed as inactive.
On to `O=C(O)c1[nH]n(-c2ccc(S(=O)(=O)O)cc2)c(=O)c1N=Nc1ccc(S(=O)(=O)O)cc1`, for which the compound was called inactive.
As to `CCCCCCCCCCCCCCCCO`, the outcome was inactive.
The same measure, in the same setting: in the case of `CC(C)c1cccc(C(C)C)c1` it was “inactive”.
On the same count and under the same terms, in the case of `O=C(O)CC(O)(CC(=O)O)C(=O)O` it was “inactive”; in that of `O=[Si]=O`, “inactive”; in that of `CN(C)CCCN(C)CCCN(C)C`, “inactive”.
On the same count and under the same terms, in the case of `COC(=O)CCC(=O)OC` it was “inactive”; in that of `CC(C)OC(=O)C(C)(C)Oc1ccc(C(=O)c2ccc(Cl)cc2)cc1`, “inactive”; in that of `CCCCCCC(CCCCCCCCCCC(=O)OCC(COC(C)=O)OC(C)=O)OC(C)=O` (configuration not stated), “inactive”.
For `CC1(C)C(=O)NC(=O)N1CO`, the compound was classed as inactive.
Still for that read-out and setting: for `CCCCCCCC(=O)OC` the value was “inactive”; for `O=C1CCCCC1`, “inactive”.

Tested on in another assay: not listed separately
Kind of assay: CCTE_Shafer_MEA_dev_firing_rate_mean: CCTE's Neural Network Formation Assay for Mean Firing Rate, Shafer Lab (AID 2284031; active means hit-call score of the fitted dose curve at least 0.9, where 1 is the maximum; inactive means score below 0.9). In a few lines: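 Extracellular spike frequency, AUC over DIV 5–12 recordings, in rat cortical neuron MEA cultures dosed from plating; loss direction vs DMSO.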
With `OCC(O)CO`, the outcome was inactive.
Still for that read-out and setting: for `O=C1NC(=O)C(c2ccccc2)(c2ccccc2)N1` the value was “inactive”; for `CC(=O)CC(c1ccccc1)c1c(O)c2ccccc2oc1=O` (configuration not stated), “inactive”.

Tested on in the next assay: not listed separately
As to the kind of experiment: CCTE_Shafer_MEA_dev_per_burst_spike_percent: CCTE's Neural Network Formation Assay for Percent of Spikes in a Burst, Shafer Lab (AID 2284032; active means hit-call score of the fitted dose curve at least 0.9, where 1 is the maximum; inactive means score below 0.9). In a few lines: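 Value is trapezoidal AUC over recordings on days 5, 7, 9 and 12 of the well-mean fraction of spikes falling in single-electrode bursts; rat cortical cultures exposed continuously from plating, treatment renewed DIV 5 and 9, fitted downward against DMSO.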
Take `OCC(O)CO`: the result was inactive.
Same read-out and setting: in the case of `O=C1NC(=O)C(c2ccccc2)(c2ccccc2)N1` it was “inactive”; in that of `CC(=O)CC(c1ccccc1)c1c(O)c2ccccc2oc1=O` (configuration not stated), “inactive”.

Tested on in a further assay: not listed separately
Kind of assay: CCTE_Deisenroth_AIME_384WELL_CTox_Active: Cytotoxicity Assessment (CTOX) in CCTE's 384-well Estrogen Receptor Transactivation Assay with AIME metabolic competence (metabolism positive), Deisenroth Lab (AID 2284037).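 Further: chemicals first conditioned 2 h by alginate-bound induced rat liver S9 before cells; activity means signal loss indicating cell death.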 In a few lines:
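VM7Luc4E2 breast cells received medium pre-incubated 2 h with chemical over alginate microspheres holding induced male Sprague Dawley rat liver S9; viability read 24 h later by protease-substrate fluorescence. Loss of signal, bidirectional fit, 0.002–200 uM.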
Turning to `CC(C)(O)c1ccc(CNC(=O)c2cccnc2Oc2ccc(F)cc2)cc1`, the result was inactive.
As usually defined, the AC50 is the midpoint of the concentration-response curve, whichever way the signal moves. With `O=C(O)c1[nH]n(-c2ccc(S(=O)(=O)O)cc2)c(=O)c1N=Nc1ccc(S(=O)(=O)O)cc1`, the concentration at half-maximal activity (AC50) is 100 µM (active).
Take `CC(=O)OCC(COC(C)=O)OC(C)=O`: the compound was called inactive.
Consider `CCCCC(CC)CO` (configuration not stated), for which the compound was called inactive.
On the same count and under the same terms, in the case of `CCCCCCCCCCCCCCCCO` it was “inactive”; in that of `NC=O`, “inactive”.
On the same count and under the same terms, for `CC(C)c1cccc(C(C)C)c1` the value was “inactive”.
The same measure, in the same setting: in the case of `O=C(O)CC(O)(CC(=O)O)C(=O)O` it was “inactive”; in that of `CC(=O)CC(c1ccccc1)c1c(O)c2ccccc2oc1=O` (configuration not stated), “inactive”.
Take `CCOCCOCCO`: the compound was called inactive.
On the same count and under the same terms, for `O=[Si]=O` the value was “inactive”; for `CN(C)CCCN(C)CCCN(C)C`, “inactive”; for `C/C=C/C=C/C(=O)O`, “inactive”.
On the same count and under the same terms, in the case of `CC(C)OC(=O)C(C)(C)Oc1ccc(C(=O)c2ccc(Cl)cc2)cc1` it was “inactive”.
Turning to `Oc1ccccc1O`, the concentration at half-maximal activity (AC50) is 100 µM (active).
Regarding `CC1(C)C(=O)NC(=O)N1CO`, the compound was classed as inactive.
The same measure, in the same setting: for `CCCCCCCC(=O)OC` the value was “inactive”; for `COC(=O)CCCC(=O)OC`, “inactive”.
On the same count and under the same terms, for `CC(=O)O` the value was “inactive”; for `O=C1CCCCC1`, “inactive”.

The target in a further assay is Estrogen receptor (Homo sapiens) (UniProt P03372). Kind of assay: CCTE_Deisenroth_AIME_384WELL_LUC_Inactive: CCTE's 384-well Estrogen Receptor Transactivation Assay without AIME metabolic competence (ERTA luciferase; metabolism negative), Deisenroth Lab (AID 2284038).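 Further: hits raise estrogen receptor luciferase signal so potencies reflect agonists.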 In a few lines:
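Metabolism-negative mode: AIME lids stamped in alginate-water, no hepatic S9. 2 h chemical incubation → medium onto VM7Luc4E2 ERTA, 24 h. Readout luciferase luminescence; gain-of-signal fit vs 17beta-estradiol. Conc. 0.002 - 200 uM.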
In the case of `NC1CCCCC1`, the outcome was inactive.
Same read-out and setting: for `O=C(O)c1[nH]n(-c2ccc(S(=O)(=O)O)cc2)c(=O)c1N=Nc1ccc(S(=O)(=O)O)cc1` the value was “inactive”; for `CCCCCCCCCCCCCCCCO`, “inactive”; for `CC(C)c1cccc(C(C)C)c1`, “inactive”.
`O=C(O)CC(O)(CC(=O)O)C(=O)O`: the outcome was inactive.
On the same count and under the same terms, for `O=[Si]=O` the value was “inactive”; for `CN(C)CCCN(C)CCCN(C)C`, “inactive”.
Same read-out and setting: in the case of `COC(=O)CCC(=O)OC` it was “inactive”.
Still for that read-out and setting: in the case of `CC(C)OC(=O)C(C)(C)Oc1ccc(C(=O)c2ccc(Cl)cc2)cc1` it was “inactive”.
On to `CCCCCCC(CCCCCCCCCCC(=O)OCC(COC(C)=O)OC(C)=O)OC(C)=O` (configuration not stated), for which the result was inactive.
Same read-out and setting: for `CC1(C)C(=O)NC(=O)N1CO` the value was “inactive”; for `CCCCCCCC(=O)OC`, “inactive”.
With `O=C1CCCCC1`, the result was inactive.

(Values after PubChem BioAssay (EPA / NIEHS).)
